From PubChem BioAssay (Tox21) come the findings set out here.

A short description of experiment [1]: qHTS assay to identify small molecule antagonists of the thyroid receptor (TR) signaling pathway - cell viability counter screen (AID 743064). Note: nearly all actives have a fitted effect of over 50% in size. Note: potency is the fitted concentration of half-maximal effect. Summed up: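 Plate GH3.TRE-Luc cells; incubate 4 h at 37 °C; add compound, then T3 to 1 nM final; incubate 23.5 h; add CellTiter-Fluor; incubate 30 min at 37 °C, 5% CO2; read fluorescence.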
A short description of experiment [2]: qHTS assay to identify small molecule antagonists of the thyroid receptor (TR) signaling pathway (AID 743065). Note: nearly all actives have a fitted effect of over 55% in size. Note: potency is the fitted concentration of half-maximal effect. Summed up: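 GH3.TRE-Luc rat pituitary cells (two TREs driving luciferase) were dosed with compound, then stimulated with 1 nM T3 (final) for 23.5 h at 37 C. ONE-Glo luminescence was the read-out, with CellTiter-Fluor fluorescence as the cytotoxicity counter-screen.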
For orientation: In qHTS, concentration-response curves come from the screen itself.

Experiment [3] in a line: qHTS assay to identify small molecule antagonists of the estrogen receptor alpha (ER-alpha) signaling pathway - cell viability counter screen (AID 743074; calls by dose curve; note: nearly all actives have a fitted effect of over 45% in size).
A short description of experiment [4]: qHTS assay to identify small molecule antagonists of the estrogen receptor alpha (ER-alpha) signaling pathway using the BG1 cell line - cell viability counter screen (AID 743081).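 Note: compound given together with 17beta-estradiol as the ER stimulus; series mostly up to about 70 µM; nearly all actives have a fitted effect of over 45% in size.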
A further experiment addresses Aromatase (Homo sapiens) (UniProt P11511). In words: qHTS assay to identify aromatase inhibitors (AID 743083). Note: nearly all actives have a fitted effect of over 55% in size. Note: potency is the fitted concentration of half-maximal effect.
In experiment [5] the target is Aryl hydrocarbon receptor (Homo sapiens) (UniProt P35869). The experiment is described as follows: qHTS assay to identify small molecule that activate the aryl hydrocarbon receptor (AhR) signaling pathway (AID 743085).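 Note: HG2L7.5c1 human HepG2 liver cells with stably integrated DRE-driven firefly reporter; series mostly up to about 70 µM; nearly all actives have a fitted effect of over 15% in size.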 The method, boiled down:
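Steps: seed HepG2-AhR-luc cells; allow 5 h at 37C; pin-transfer test compound or vehicle; incubate 24 h at 37C; add viability dye (30 min, 37C) and read fluorescence; add luciferase substrate (30 min, RT) and read luminescence.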

Experiment [6] in a line: qHTS assay to identify small molecule that activate the aryl hydrocarbon receptor (AhR) signaling pathway - cell viability counter screen (AID 743086).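 Note: HepG2 liver cells carrying the AhR DRE luciferase reporter; series mostly up to about 70 µM; nearly all actives have a fitted effect of over 45% in size.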 The method, boiled down: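 HepG2-AhR-luc (HG2L7.5c1) cells, 4000/well, treated 24 h at 37 C with compound; viability measured as CellTiter-Fluor fluorescence after 30 min in the same wells as the luciferase read.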
Experiment [7] is described as follows: qHTS assay to identify small molecule antagonists of the peroxisome proliferator-activated receptor gamma (PPARg) signaling pathway - cell viability counter screen (AID 743194). Note: nearly all actives have a fitted effect of over 55% in size. The method, boiled down: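 Cytotoxicity counter screen in PPARg-bla HEK293H cells, same wells as reporter assay. Compounds plus 50 nM rosiglitazone (final) for 17 h at 37 C, then viability read by CellTiter-Glo luminescence.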

In experiment [8] the test system is thyroid hormone receptor (rat, GH3 cells). The experiment is described as follows: qHTS assay to identify small molecule agonists of the thyroid receptor (TR) signaling pathway (AID 743066; calls by dose curve).
Experiment [9] concerns the target Estrogen receptor (Homo sapiens) (UniProt P03372). The experiment is described as follows: qHTS assay to identify small molecule antagonists of the estrogen receptor alpha (ER-alpha) signaling pathway (AID 743069; active = well fitted curve in the direction sought with a large enough effect in the signal ratio in the repeat runs, not every such curve was filed as active; the % refers to the signal ratio). The method, boiled down:
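In this cell-based reporter format, GripTite HEK293 cells harbouring ER-alpha-UAS-bla were grown overnight with 2% charcoal-stripped FBS, dosed with DMSO-dissolved compounds, then challenged with 17beta-estradiol. After 18 hr at 37C, beta-lactamase activity was detected by FRET fluorescence.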

The target is the same in experiment [10]. In words: qHTS assay to identify small molecule agonists of the estrogen receptor alpha (ER-alpha) signaling pathway (AID 743075; calls by dose curve).
Experiment [11] shares this target. The experiment is described as follows: qHTS assay to identify small molecule agonists of the estrogen receptor alpha (ER-alpha) signaling pathway using the BG1 cell line (AID 743079). Note: nearly all actives have a fitted effect of over 20% in size.
The nature of experiment [12]: qHTS assay to identify small molecule antagonists of the estrogen receptor alpha (ER-alpha) signaling pathway using the BG1 cell line (AID 743080; calls by dose curve;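 note: BG1 cells stimulated with 17beta-estradiol alongside compound; series mostly up to about 70 µM; nearly all actives have a fitted effect of over 25% in size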). The method, boiled down: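 Quantitative HTS on the Tox21 10K library: BG1 cells with endogenous ER-alpha and ERE-luciferase reporter, 17beta-estradiol stimulation, 21.5 h compound exposure, luminescence endpoint with parallel fluorescence cytotoxicity counter-read.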

Experiment [13] can be described thus: qHTS assay to identify aromatase inhibitors - cell viability counter screen (AID 743084).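 Note: cells stimulated with testosterone during compound exposure; nearly all actives have a fitted effect of over 55% in size.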 Note: potency is the fitted concentration of half-maximal effect.
For experiment [14], the target named is Peroxisome proliferator-activated receptor gamma (Homo sapiens) (UniProt P37231). The experiment is described as follows: qHTS assay to identify small molecule agonists of the peroxisome proliferator-activated receptor gamma (PPARg) signaling pathway (AID 743094; active = well fitted activation curve with a large enough effect in the signal ratio in the repeat runs, not every such curve was filed as active; the % refers to the signal ratio; note: potency is the fitted concentration of half-maximal effect). The method, boiled down:
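Agonist activity was taken from a beta-lactamase reporter (FRET substrate, 1 h at room temperature) in HEK293H cells carrying a PPARg UAS-bla construct. Compounds in DMSO were incubated 17 h at 37C after a 5 h cell pre-incubation.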

Experiment [15] has the same target. The experiment is described as follows: qHTS assay to identify small molecule antagonists of the peroxisome proliferator-activated receptor gamma (PPARg) signaling pathway (AID 743191; calls by dose curve; note: series mostly up to about 63 µM; nearly all actives have a fitted effect of over 30% in size). Summed up:
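GeneBLAzer PPARg UAS-bla HEK293H cells, 5 h post-plating, exposed to compounds 17 h at 37C. LiveBLAzer B/G FRET substrate added for 1 h at room temperature; beta-lactamase reporter read by fluorescence intensity.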

The nature of experiment [16]: qHTS assay for small molecule agonists of the antioxidant response element (ARE) signaling pathway (AID 743202; active = well fitted activation curve with a large enough effect in the signal ratio in the repeat runs, not every such curve was filed as active; the % refers to the signal ratio). Summed up:
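HepG2 ARE-bla cells; 16 h treatment at 37 C; FRET-based beta-lactamase fluorescence read after 2 h substrate incubation at room temperature.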

Experiment [17] is described as follows: qHTS assay for small molecule agonists of the antioxidant response element (ARE) signaling pathway - cell viability counter screen (AID 743203; calls by dose curve; note: nearly all actives have a fitted effect of over 55% in size). Summed up:
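Viability counter screen: CellTiter-Glo luminescence, read after 30 min at room temperature, in ARE-bla HepG2 wells. Compound exposure lasted 16 h at 37C/5% CO2, following a 5 h pre-incubation of the cells after plating.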

The nature of experiment [18]: qHTS assay for small molecule activators of the heat shock response signaling pathway - cell viability counter screen (AID 743209). Note: nearly all actives have a fitted effect of over 50% in size. The method, boiled down: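 Cytotoxicity counter screen run in the same wells as the heat-shock bla reporter assay: HeLa HSE-bla cells, 5 h compound exposure at 37 C, viability read by CellTiter-Glo luminescence.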
The nature of experiment [19]: qHTS assay for small molecule activators of the heat shock response signaling pathway (AID 743210; active = well fitted activation curve with a large enough effect in the signal ratio in the repeat runs, with a control signal flat, not every such curve was filed as active; the % refers to the signal ratio;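 note: HeLa cells with beta-lactamase reporter driven by heat shock elements; series mostly up to about 63 µM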). Summed up:
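Following overnight attachment, HSE-bla HeLa cells received test compounds for 5 h at 37 C; beta-lactamase activity was then detected via FRET substrate fluorescence.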

Results filed as inconclusive are left out. The source made the active and inactive calls. Unless noted, calls come from the whole dose curve; as a rule, active = well fitted curve in the direction sought with a large enough effect in the repeat runs; inconclusive = weak or mixed curves; inactive = no such curve, though single readings can be large; an effect the other way counts as inactive or inconclusive.

Chain of Aryl hydrocarbon receptor (Homo sapiens) (P35869 whole entry, looked up): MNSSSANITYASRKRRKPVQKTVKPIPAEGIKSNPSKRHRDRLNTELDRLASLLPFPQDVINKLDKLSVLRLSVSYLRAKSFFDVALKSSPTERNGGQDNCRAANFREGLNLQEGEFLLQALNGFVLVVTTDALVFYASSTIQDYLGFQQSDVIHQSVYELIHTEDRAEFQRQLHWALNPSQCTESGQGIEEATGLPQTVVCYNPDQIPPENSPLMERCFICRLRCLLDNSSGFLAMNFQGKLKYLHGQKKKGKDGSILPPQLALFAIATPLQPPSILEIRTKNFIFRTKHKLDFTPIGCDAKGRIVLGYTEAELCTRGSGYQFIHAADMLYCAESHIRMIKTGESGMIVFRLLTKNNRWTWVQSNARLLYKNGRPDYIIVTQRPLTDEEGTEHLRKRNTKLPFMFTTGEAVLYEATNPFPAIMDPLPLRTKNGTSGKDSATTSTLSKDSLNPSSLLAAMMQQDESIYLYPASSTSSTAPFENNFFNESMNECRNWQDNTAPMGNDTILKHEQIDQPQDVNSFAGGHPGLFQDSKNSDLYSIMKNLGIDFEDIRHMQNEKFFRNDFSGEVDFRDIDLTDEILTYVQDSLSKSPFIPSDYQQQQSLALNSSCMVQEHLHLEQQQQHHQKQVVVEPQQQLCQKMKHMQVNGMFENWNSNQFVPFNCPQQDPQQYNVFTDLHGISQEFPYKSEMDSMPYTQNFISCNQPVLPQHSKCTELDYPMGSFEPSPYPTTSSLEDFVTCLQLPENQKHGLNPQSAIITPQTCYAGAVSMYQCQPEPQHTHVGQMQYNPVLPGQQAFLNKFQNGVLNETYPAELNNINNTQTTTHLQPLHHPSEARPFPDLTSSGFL
Chain of Peroxisome proliferator-activated receptor gamma (Homo sapiens) (P37231 whole entry, looked up): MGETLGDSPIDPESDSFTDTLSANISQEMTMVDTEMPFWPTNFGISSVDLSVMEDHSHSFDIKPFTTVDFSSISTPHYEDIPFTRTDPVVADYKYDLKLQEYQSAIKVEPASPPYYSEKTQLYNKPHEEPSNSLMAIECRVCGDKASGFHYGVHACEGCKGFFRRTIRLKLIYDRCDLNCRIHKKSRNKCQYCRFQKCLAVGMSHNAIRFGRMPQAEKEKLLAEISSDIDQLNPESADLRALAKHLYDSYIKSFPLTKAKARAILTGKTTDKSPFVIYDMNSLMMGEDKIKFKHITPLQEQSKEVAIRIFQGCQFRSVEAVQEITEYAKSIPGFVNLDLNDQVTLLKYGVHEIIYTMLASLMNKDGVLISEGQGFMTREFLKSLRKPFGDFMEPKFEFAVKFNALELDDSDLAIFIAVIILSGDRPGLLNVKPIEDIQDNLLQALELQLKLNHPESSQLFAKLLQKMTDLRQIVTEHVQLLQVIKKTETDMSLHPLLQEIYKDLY
Chain of Aromatase (Homo sapiens) (P11511 whole entry, looked up): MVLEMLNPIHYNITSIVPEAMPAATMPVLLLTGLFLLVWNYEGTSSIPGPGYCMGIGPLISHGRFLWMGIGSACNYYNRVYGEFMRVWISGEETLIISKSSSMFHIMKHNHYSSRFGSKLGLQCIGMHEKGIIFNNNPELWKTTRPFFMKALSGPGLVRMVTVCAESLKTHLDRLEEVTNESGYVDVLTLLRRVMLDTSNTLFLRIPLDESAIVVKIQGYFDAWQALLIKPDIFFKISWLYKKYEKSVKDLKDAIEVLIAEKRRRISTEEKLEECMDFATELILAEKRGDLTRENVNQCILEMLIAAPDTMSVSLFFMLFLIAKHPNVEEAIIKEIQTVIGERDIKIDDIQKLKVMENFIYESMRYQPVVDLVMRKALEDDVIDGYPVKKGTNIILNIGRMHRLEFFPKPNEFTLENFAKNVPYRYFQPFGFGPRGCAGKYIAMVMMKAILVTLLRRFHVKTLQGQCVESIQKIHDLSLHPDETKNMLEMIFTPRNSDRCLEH
Chain of Estrogen receptor (Homo sapiens) (P03372 whole entry, looked up): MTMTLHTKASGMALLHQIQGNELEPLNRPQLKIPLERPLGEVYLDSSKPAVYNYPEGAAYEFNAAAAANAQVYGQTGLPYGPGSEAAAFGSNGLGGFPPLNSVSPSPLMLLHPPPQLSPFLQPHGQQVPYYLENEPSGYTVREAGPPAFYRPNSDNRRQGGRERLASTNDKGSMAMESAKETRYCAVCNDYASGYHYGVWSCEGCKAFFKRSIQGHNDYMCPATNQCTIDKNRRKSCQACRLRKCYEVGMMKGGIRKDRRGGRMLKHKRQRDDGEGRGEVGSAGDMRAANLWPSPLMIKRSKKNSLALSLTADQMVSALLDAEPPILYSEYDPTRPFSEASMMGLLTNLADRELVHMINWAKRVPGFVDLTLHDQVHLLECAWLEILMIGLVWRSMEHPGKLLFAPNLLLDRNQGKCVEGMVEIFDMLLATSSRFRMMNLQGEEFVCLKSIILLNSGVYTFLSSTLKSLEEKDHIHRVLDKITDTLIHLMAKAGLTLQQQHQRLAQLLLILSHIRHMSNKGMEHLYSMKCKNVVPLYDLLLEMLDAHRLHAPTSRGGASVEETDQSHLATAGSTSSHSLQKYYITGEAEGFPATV

Turning to `CCOC(=O)[C@H](CCc1ccccc1)N[C@H]1CCc2ccccc2N(CC(=O)O)C1=O`, the results for the Potency (in experiment [1]; in experiment [2]; with Aromatase (Homo sapiens)) were 5.31 µM (active), 8.41 µM (active) and 15 µM (active), respectively. The molecule was classed as inactive in experiment [3]. Also, the Potency entry in experiment [4], in experiment [5], in experiment [6] and in [7] was “inactive” each time.
As to `c1ccc(CNCc2ccccc2)cc1`, the Potency result in experiment [1], in experiment [8], in experiment [9], in experiment [10], in [11] and in [12] was “inactive” in each case. Besides, the Potency entry (in experiment [4]; with Aromatase (Homo sapiens); in experiment [13]; in experiment [5]; in [6]; in experiment [14]) was “inactive” in each case. In addition, the Potency entry in [15], in experiment [7], in experiment [16], in experiment [17] and in experiment [18] was “inactive” each time. Also, the molecule was classed as inactive in experiment [3] and in [19].
In the case of `CC(C)=CCCC(C)CC=O` (stereo not drawn), the Potency entry in experiment [1], in experiment [2], in experiment [8], in experiment [4], in [13] and in [5] was “inactive” in each case. Moreover, the Potency result in [6], in [14], in experiment [7], in [16] and in experiment [17] was “inactive” throughout. Further, in [3], the molecule was called inactive.
With `C=CC(=O)OCCOC(=O)CCC(=O)O`, the Potency result in experiment [1], in [2], in experiment [8], in experiment [4], in experiment [5] and in experiment [6] was “inactive” throughout. Also, the Potency entry in [15], in [7], in experiment [17] and in [18] was “inactive” each time. For the same molecule, the call in [3] and in experiment [19] was inactive. Besides, the Potency in experiment [13] is 61.1 µM (active); in [14] it was 54.9 µM (active).
For the molecule `Cc1c(Cn2ccnc2)c2ccccc2n1CCC(=O)O`, the Potency result (in experiment [1]; in [2]; in experiment [8]; in experiment [4]; with Aromatase (Homo sapiens); in [13]) was “inactive” throughout. For the same molecule, the Potency entry in [6], in experiment [14], in experiment [7], in experiment [17] and in experiment [18] was “inactive” in each case. The outcome in [19] was inactive.
As for `NCc1ccccc1`, the Potency result in [1], in experiment [2], in experiment [8], in [4], in [6] and in [7] was “inactive” throughout. Besides, the Potency entry in [16], in [17] and in experiment [18] was “inactive” each time. Also, the outcome in experiment [3] and in [19] was inactive.
For `O=C=NC1CCC(CC2CCC(N=C=O)CC2)CC1` (stereo not drawn), the Potency entry (in experiment [1]; in experiment [2]; in [8]; with Aromatase (Homo sapiens); in experiment [13]; in experiment [5]) was “inactive” each time. Also, the Potency entry in [6], in experiment [14], in experiment [16], in experiment [17] and in experiment [18] was “inactive” each time. The molecule was classed as inactive in [3].
For the molecule `CCCCOc1ccc(CC(=O)NO)cc1`, the Potency result (in experiment [1]; in [2]; in [8]; in experiment [4]; with Aromatase (Homo sapiens); in [13]) was “inactive” in each case. Moreover, the Potency entry in [6], in experiment [14], in experiment [15], in [7], in [17] and in [18] was “inactive” in each case. Besides, the call in [19] was inactive.
Take `CN1CCC(=C2c3ccccc3CCc3sccc32)CC1`: the Potency in experiment [1] was 21.1 µM (active); in [2] it was 26.6 µM (active). The Potency entry (in [9]; in experiment [10]; in experiment [12]; in experiment [4]; with Aromatase (Homo sapiens); in experiment [13]) was “inactive” throughout. Further, the Potency entry in experiment [5], in [14], in experiment [15] and in experiment [17] was “inactive” in each case. The molecule was classed as inactive in [3].
In the case of `Cn1sccc1=O`, the Potency in [1] and in experiment [2] was 30.6 µM (active) throughout. Also, the Potency entry (in experiment [9]; in experiment [10]; in experiment [12]; in experiment [4]; in the experiment with Aromatase (Homo sapiens); in experiment [5]) was “inactive” each time. In addition, the Potency entry in experiment [6], in experiment [14], in experiment [15], in experiment [7] and in experiment [17] was “inactive” each time. Moreover, the result in [3] was inactive.
